Compound activity as filed in PubChem.
Shown are actives, neighbours in structure and some others; about 6.7% of the full set was active somewhere.
Pf Dd2 growth – P. falciparum Dd2 growth inhibition. activity change, % at 10 µM. hit rate 2.3% among 94,000. SYBR Green, 72 h; active compounds read low; in the data active = activity change below about -80%; inconclusive = no clear call, values can overlap the other calls
T cruzi growth-1 – T. cruzi proliferation inhibition; inhibition, % at 8.34 µM; hit rate 5.9% among 77,000; T. cruzi beta-gal in NIH3T3, GalScreen luminescence, 90 h;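 active = mean inhibition above about 93%, with at least 55% of replicates each passing it, limit read from the data, passing the limit was not always enough; inconclusive = only one of those two conditions holds; inactive = neither condition holds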
C diff HTS – blocks growth of Clostridium difficile | Clostridium difficile clinical isolate growth, OD600, 24 h; active compounds read low | growth activity, negative = inhibition, % at 16 µg/mL (by protocol) | hit rate 0.25% among 86,000;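 active = mean growth activity at or below -80% and every replicate also at or below -80%; inconclusive = mean at or below -80% but some replicate above -80%; inactive = mean growth activity above -80%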;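 also: 0% = DMSO wells and -100% = levofloxacin 16 µg/mL wells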
T cruzi growth-2 – blocks T. cruzi growth in NIH3T3 host cells; hit rate 72% among 5,600; inhibition, % at 8.35 µM; AID 651739; T. cruzi beta-gal in NIH3T3, GalScreen luminescence, 90 h; shares compounds with T cruzi growth-1;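 active = mean replicate inhibition above about 95% and at least 55% of replicates individually reaching it, limit read from the data; inconclusive = only one of the two criteria is met; inactive = neither criterion is met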
T cruzi growth-3 – inhibitors of T. cruzi proliferation; shares compounds with T cruzi growth-1; T. cruzi beta-gal in NIH3T3, GalScreen luminescence, 90 h; inhibition, % at 2.09 µM; hit rate 21% among 5,600; AID 651740;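 active = mean inhibition above about 95%, with at least 55% of replicates also reaching it, limit read from the data; inconclusive = meets just one of the two conditions; inactive = meets neither condition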;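 also: plate controls were neutral control median for no effect and positive control median for full effect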
3T3 cytotox – cytotoxicity in mouse NIH/3T3 fibroblasts. NIH/3T3 viability, CellTiter-Glo ATP luminescence, 90 h. cytotoxicity (signal decrease), % at 8.35 µM. shares compounds with T cruzi growth-1. hit rate 14% among 5,600. AID 651742;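 active = mean signal decrease across replicates above about 35% based on untreated-well scatter, with enough replicates individually passing, limit read from the data; inconclusive = no rule stated though some were filed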;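 also: 0% = median of neutral control wells and 100% = median of positive control wells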
NIH3T3 tox 2 – kills mouse NIH/3T3 fibroblasts; shares compounds with T cruzi growth-1; NIH/3T3 viability, CellTiter-Glo ATP luminescence, 90 h; inhibition, % at 24.9 µM; hit rate 56% among 5,600;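 active = mean loss of cell viability signal at or above a set limit, and enough replicates individually reaching it; inconclusive = meets only the mean limit or only the replicate share; inactive = meets neither condition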;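 also: 0% = median of neutral control wells and 100% = median of positive control wells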
* = called active by the depositor; ? = inconclusive; nt = not tested or not shown; ! = not confirmed by another sample.

SMILES | Pf Dd2 growth | T cruzi growth-1 | C diff HTS | T cruzi growth-2 | T cruzi growth-3 | 3T3 cytotox | NIH3T3 tox 2
Cc1ccc(S(=O)(=O)N(C)C[C@@H]2OCCCC[C@H](C)Oc3ccc(NS(=O)(=O)c4cccs4)cc3C(=O)N([C@@H](C)CO)C[C@@H]2C)cc1 | -57 | 122* | nt | 98* | 41 | -11 | -5
CC(C)C#Cc1ccc([C@H]2[C@@H](CO)N3CCCCN(C(=O)c4ccc(F)cc4)C[C@@H]23)cc1 | 1 | 84 | 44 | nt | nt | nt | nt
C[C@@H]1CN([C@@H](C)CO)C(=O)c2cc(C#Cc3ccccc3F)cnc2O[C@H]1CN(C)C(=O)Cc1ccncc1 | -24 | 117 | 2 | nt | nt | nt | nt
CCN1[C@@H]2c3ccc(/C=C/c4ccccc4)c(=O)n3C[C@@H]2[C@@H](CO)[C@@H]1C(=O)N(C)C | -3 | 0 | 20 | nt | nt | nt | nt
O=C(C[C@H]1CC[C@H](NS(=O)(=O)c2cccc(F)c2)[C@H](CO)O1)NCc1ccc2c(c1)OCO2 | 11 | -22 | nt | nt | nt | nt | nt
CNC[C@@H]1Oc2c(NC(=O)Nc3ccc(F)cc3)cccc2C(=O)N([C@H](C)CO)C[C@H]1C | 4 | nt | 5 | nt | nt | nt | nt
Cc1ccc(S(=O)(=O)N(C)C[C@H]2Oc3cc(-c4cccc(F)c4)ccc3S(=O)(=O)N([C@@H](C)CO)C[C@@H]2C)cc1 | -48 | 124* | 1 | 97* | 94 | 12 | 38*
Cc1noc(C)c1NC(=O)N[C@H]1CC[C@@H](CCNC(=O)C2CCCCC2)O[C@H]1CO | 5 | -35 | 0 | nt | nt | nt | nt
CN(C)CC(=O)N1[C@H](CO)[C@@H](c2ccc(C#CC3CCCC3)cc2)[C@@H]1C#N | 6 | 9 | 6 | nt | nt | nt | nt
Cc1ccc(S(=O)(=O)Nc2ccc3c(c2)C(=O)N([C@@H](C)CO)C[C@@H](C)[C@H](CN(C)C(=O)c2ccncc2)OCCCC[C@@H](C)O3)cc1 | -9 | -6 | 3 | nt | nt | nt | nt
O=C(C1CCCC1)N1CC2(C1)[C@H](c1ccccc1)[C@@H](CO)N2C(=O)NC1CCCC1 | -16 | nt | -9 | nt | nt | nt | nt
O=C(C[C@H]1CC[C@H](NC(=O)Nc2ccccc2F)[C@H](CO)O1)NCc1ccccc1 | 0 | 42 | -4 | nt | nt | nt | nt
C[C@@H]1CN([C@@H](C)CO)S(=O)(=O)c2ccc(C#CC(C)(C)O)cc2O[C@H]1CN(C)C(=O)C1CC1 | 28 | 102* | nt | -31 | -52 | 4 | 47*
C[C@H](CO)N1C[C@H](C)[C@@H](CN(C)Cc2ccccc2)Oc2ccc(NS(=O)(=O)c3ccc(F)cc3)cc2CC1=O | -42 | 109* | 0 | 96* | 44 | 3 | 0
CCc1cnc(N2[C@@H](C#N)[C@H](c3ccc(C#CC(C)C)cc3)[C@@H]2CO)s1 | -24 | 107* | -31 | 112* | 52 | -5 | -2
CNC(=O)C[C@H]1CC[C@@H]2[C@H](COC[C@H](O)CN2C(=O)Nc2ccc(Cl)c(Cl)c2)O1 | -12 | 25 | -7 | nt | nt | nt | nt
C[C@@H]1CN([C@@H](C)CO)S(=O)(=O)c2ccc(-c3ccc(C#N)cc3)cc2O[C@H]1CN(C)C(=O)Nc1cc(F)ccc1F | -59 | 99 | 2 | nt | nt | nt | nt
CCC(=O)N1C[C@@H]2[C@H](c3ccccc31)[C@H](CO)N2C(=O)CC | -35 | 75 | 3 | nt | nt | nt | nt
CC(C)CC#Cc1ccc2c(c1)O[C@H](CN(C)Cc1ccccn1)[C@H](C)CN([C@@H](C)CO)S2(=O)=O | -76 | 126* | -5 | 100* | 52 | 22 | 104*
COc1ccc2c3c(n(C)c2c1)[C@@H](CO)NCC31CCN(Cc2ccc(F)cc2)CC1 | 13 | nt | nt | nt | nt | nt | nt
CNC[C@H]1Oc2ccc(NC(=O)Cc3cn(C)c4ccccc34)cc2C(=O)N([C@H](C)CO)C[C@@H]1C | 14 | 18 | 1 | nt | nt | nt | nt
CCCNC(=O)N1[C@@H](C#N)[C@H](c2ccc(C3=CCCCC3)cc2)[C@@H]1CO | -67 | 103* | -22 | 98* | 107* | 21 | 33*
Cc1cccc(S(=O)(=O)N(C)C[C@H]2OCc3ccccc3-c3c(n(C)c4ccccc34)C(=O)N([C@@H](C)CO)C[C@H]2C)c1 | -85* | 99* | nt | 100* | 108* | -5 | 18
CNC(=O)C[C@@H]1CC[C@@H]2[C@H](COC[C@@H](O)CN2Cc2ccc(Cl)c(Cl)c2)O1 | 24 | 43 | 1 | nt | nt | nt | nt
C[C@H]1CN([C@@H](C)CO)S(=O)(=O)c2ccc(-c3ccc(C#N)cc3)cc2O[C@@H]1CN(C)C(=O)Nc1cc(F)ccc1F | -60 | 108* | 6 | 92 | 41 | 32 | 75*
SMILES | Pf Dd2 growth | T cruzi growth-1 | C diff HTS | T cruzi growth-2 | T cruzi growth-3 | 3T3 cytotox | NIH3T3 tox 2
CO[C@H]1CC[C@@H]2CCN(C)C(=O)[C@@H](C)CN(C)C(=O)c3cccc(C#N)c3OC[C@H]1O2 | nt | 5 | -3 | nt | nt | nt | nt
C/C=C/c1ccc2c(c1)O[C@H](CN(C)C(=O)Nc1ccc(C(F)(F)F)cc1)[C@@H](C)CN([C@H](C)CO)S2(=O)=O | -19 | ? | 11 | 102* | 101* | 36* | 68*
CCCC(=O)Nc1ccc2c(c1)C(=O)N(C)C[C@H](OC)[C@@H](C)CN(C(=O)c1ccncc1)[C@H](C)CO2 | 18 | 11 | 8 | nt | nt | nt | nt
C[C@H](CO)N1C[C@H](C)[C@@H](CN(C)C(=O)NC2CCCC2)Oc2ncc(-c3ccncc3)cc2C1=O | 12 | nt | 0 | nt | nt | nt | nt
CC(C)NC(=O)Nc1ccc2c(c1)CC(=O)N([C@H](C)CO)C[C@H](C)[C@H](CN(C)C(=O)Nc1ccc(F)cc1)O2 | 22 | -5 | 1 | nt | nt | nt | nt
C[C@H](CO)N1C[C@H](C)[C@@H](CN(C)S(=O)(=O)c2ccccc2)Oc2ncc(/C=C/c3ccccc3)cc2C1=O | -48 | 125* | -8 | 108* | 45 | -14 | 20
C[C@@H]1CN([C@@H](C)CO)C(=O)c2c(c3ccccc3n2C)-c2ccccc2CO[C@@H]1CN(C)C(=O)CCN(C)C | -79 | -30 | -5 | nt | nt | nt | nt
C[C@@H]1CCCCO[C@@H](CN(C)Cc2ccc(C(=O)O)cc2)[C@H](C)CN([C@H](C)CO)C(=O)c2cc(NS(=O)(=O)c3ccc(Cl)cc3)ccc2O1 | -12 | 9 | 0 | nt | nt | nt | nt
COc1cccc(NC(=O)N2C[C@@H](O)COC[C@H]3O[C@@H](CC(=O)NC4Cc5ccccc5C4)CC[C@@H]32)c1 | -50 | -36 | -1 | nt | nt | nt | nt
COc1ccccc1-c1ccc([C@@H]2[C@H](C#N)N(C(=O)C3CC3)[C@H]2CO)cc1 | 11 | 102* | 9 | 49 | -3 | 13 | 47*
CCCC#Cc1ccc([C@H]2[C@@H](CO)N(C(=O)C3CCCC3)[C@H]2C#N)cc1 | 25 | 105* | 0 | 116* | 11 | -4 | 28*
CC=Cc1ccc2n(c1=O)C[C@@H]1[C@@H](CO)[C@H](C(=O)N3CCc4ccccc4C3)[C@H]2N1Cc1ccncc1 (mixture of isomers) | 20 | 64 | -4 | nt | nt | nt | nt
